# Experimental data: the supplement of paper PMC6555819
# Tested on: PPARg:RXRa 270nM:90nM, anti-RXR (NR concentration 270 nM, RXRa partner concentration 90 nM)
# Experiment: PBM binding z-score (relative to random genomic background probes); higher = stronger binding; sequences stand for … in GC…GCGATTGACAGCGTAGAATGAAGG
# Outline: (§1)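 Antibodies against each partner of ligand-free nuclear receptor dimers (one per run) detected binding on custom Agilent 4×180K protein-binding microarrays after 1 h incubation. The double-stranded probes had 34-nt variable regions carrying direct-repeat seeds, single-nucleotide variants, half-site ablations and random human genomic background sequences. Binding z-scores, from regression-normalized fluorescence, use the random background probes as reference.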
row,Sequence,PBM binding z-score
1,TGTAGTTGGTCAAAGGTCACACACTCGAAATGCG,9.78
2,GCGACTGGGGCACCAGCAGGTTACCATAACTTAA,1.44
3,CCTATTAGTTGACCATAAGGGCAACCGGAGCTCG,0.473
4,CCTACTGGGCCCTCAGGTCATTGATATCAACGTT,1.15
5,AACTCTAGGTAAAGTTCAGTGAAAGATCGATAGA,4.77
6,TCTATTAGTTGAAGCGCAACCGACGAGTCCGTTT,1.85
7,TCTATTAGTTTAAGGGCAACCGACGAGTCCGTTT,2.32
8,TAGCCTAGGTCAGATCGGGTCAGTATACGCTATA,1.5
9,GCGACTGGGGCATCAGCAGATTACCATAACTTAA,0.488
10,TGTCAAAGTTCAAATGTAACGTAAGTATCCACAC,7.12
11,ATACCAAGCTGATCGTGAGGTCGTTGATACTAAC,-0.0256
12,CCCAGTAGGTTATGGGGCATTCAGGCAACGGTGA,5.47
13,TAGCCGAGGTCAGATCGGGCCAGTATACGCTATA,3.56
14,AATACAGGGTCATCGGAGGCCAGAGTACGCACAG,6.12
15,CCTTACGGGTCTCGAGGTTATAGCACGACGAGCG,0.313
16,CCTGCTAGGTCATAGTCAGCTAATCTACAGTATG,2.14
17,GCGGCTAGGTCAACTGATGGTCAGCTAAAGCTCG,2.36
18,CGTACAGGGTCAGCTAGGCCAGAGTAGGGACGGC,3.3
19,ATCTCAAGGTAACAAGTTCAGTGAAAGAGAGGAC,1.08
20,ATCTAAAGGTCGAGGTGAGTATAGAGAAAGGGAA,4.02

row,Sequence,PBM binding z-score
1,AGACAAAGTTCACTAGGTAACGTAAGATTCAGCT,5.55
2,CCTTACGGCTCACTGACAGGTTATAGCATTTGGA,-0.0307
3,CGTCAGAGTTCAAGGTAACGTAACAGAAAGCAGC,3.58
4,ATCTCTAGGTAACTAAGTTCAGTGAATGCCGAAC,0.892
5,GCGACTGCGGCAAAGCAGGTTACCATAAGGTTGG,-0.534
6,GCTGCTAGATCAGGTTGGTCAGCTAACGGGTACG,-1.02
7,CCTCGGAGTACAGAAGGTCAGAGCTGTCCGCTTT,0.921
8,TTACCAAGGTGAAGGTCTTTGATCCCTCTGTAGA,2.45
9,TAGCCTAGGACATTCAGGGGCCAGTATAGAAAGC,-0.544
10,GCGACTGGGGCATTAGCAGGTTACCATAACTTAA,0.609
11,ATACCACGGTGATCGTGAGGTCGTTGATACTAAC,0.0838
12,TCTGCTAGGTCAGTTGGTCAGCTTACGAGCTGCC,1.69
13,TCGAGTAGGTTAGTCGGGACATTCAGCCAACATA,0.639
14,GCAGACAGGTGAAACGCAGGTAAGTCAGGGTGGC,-0.16
15,GCAGACAGGTGAAACGCCGGTAACTCAGGGTGGC,-0.0478
16,TCATATAAGTAAATGCTAGGTGAAAGTCCGATCT,2.49
17,TCATATAGGTAAAGGTGATAGTCGAACGATATGA,3.48
18,CCTTACGGGTCAACGTTATAGCACGGGTGGTACG,4.48
19,TAGCCTAGGTCAGATCGGGCCAGTACACGCTATA,0.997
20,AGAACGAGGCCACGCTGAGTTGATAGCAGAGTAG,0.196

# Tested on: PPARg:RXRa 30nM:10nM, anti-RXR (NR concentration 30 nM, RXRa partner concentration 10 nM)
# Experiment: as above
# Outline: as §1
row,Sequence,PBM binding z-score
1,TGTAGTTGGTCAAAGGTCACACACTCGAAATGCG,10.1
2,GCGACTGGGGCACCAGCAGGTTACCATAACTTAA,-0.582
3,CCTATTAGTTGACCATAAGGGCAACCGGAGCTCG,-0.154
4,CCTACTGGGCCCTCAGGTCATTGATATCAACGTT,-0.276
5,AACTCTAGGTAAAGTTCAGTGAAAGATCGATAGA,2.77
6,TCTATTAGTTGAAGCGCAACCGACGAGTCCGTTT,3.58
7,TCTATTAGTTTAAGGGCAACCGACGAGTCCGTTT,3.91
8,TAGCCTAGGTCAGATCGGGTCAGTATACGCTATA,0.171
9,GCGACTGGGGCATCAGCAGATTACCATAACTTAA,-0.24
10,TGTCAAAGTTCAAATGTAACGTAAGTATCCACAC,5.15
11,ATACCAAGCTGATCGTGAGGTCGTTGATACTAAC,-0.198
12,CCCAGTAGGTTATGGGGCATTCAGGCAACGGTGA,4.14
13,TAGCCGAGGTCAGATCGGGCCAGTATACGCTATA,1.05
14,AATACAGGGTCATCGGAGGCCAGAGTACGCACAG,2.64
15,CCTTACGGGTCTCGAGGTTATAGCACGACGAGCG,-0.359
16,CCTGCTAGGTCATAGTCAGCTAATCTACAGTATG,0.394
17,GCGGCTAGGTCAACTGATGGTCAGCTAAAGCTCG,0.0288
18,CGTACAGGGTCAGCTAGGCCAGAGTAGGGACGGC,0.448
19,ATCTCAAGGTAACAAGTTCAGTGAAAGAGAGGAC,0.731
20,ATCTAAAGGTCGAGGTGAGTATAGAGAAAGGGAA,1.72

row,Sequence,PBM binding z-score
1,AGACAAAGTTCACTAGGTAACGTAAGATTCAGCT,2.55
2,CCTTACGGCTCACTGACAGGTTATAGCATTTGGA,0.448
3,CGTCAGAGTTCAAGGTAACGTAACAGAAAGCAGC,0.864
4,ATCTCTAGGTAACTAAGTTCAGTGAATGCCGAAC,0.181
5,GCGACTGCGGCAAAGCAGGTTACCATAAGGTTGG,-0.785
6,GCTGCTAGATCAGGTTGGTCAGCTAACGGGTACG,-0.624
7,CCTCGGAGTACAGAAGGTCAGAGCTGTCCGCTTT,-0.606
8,TTACCAAGGTGAAGGTCTTTGATCCCTCTGTAGA,0.89
9,TAGCCTAGGACATTCAGGGGCCAGTATAGAAAGC,-0.505
10,GCGACTGGGGCATTAGCAGGTTACCATAACTTAA,-0.0543
11,ATACCACGGTGATCGTGAGGTCGTTGATACTAAC,-0.0631
12,TCTGCTAGGTCAGTTGGTCAGCTTACGAGCTGCC,0.977
13,TCGAGTAGGTTAGTCGGGACATTCAGCCAACATA,0.983
14,GCAGACAGGTGAAACGCAGGTAAGTCAGGGTGGC,-0.946
15,GCAGACAGGTGAAACGCCGGTAACTCAGGGTGGC,-0.502
16,TCATATAAGTAAATGCTAGGTGAAAGTCCGATCT,4.34
17,TCATATAGGTAAAGGTGATAGTCGAACGATATGA,3.92
18,CCTTACGGGTCAACGTTATAGCACGGGTGGTACG,1.52
19,TAGCCTAGGTCAGATCGGGCCAGTACACGCTATA,-0.169
20,AGAACGAGGCCACGCTGAGTTGATAGCAGAGTAG,-0.0987
